From ChEMBL document CHEMBL2218924, “A broad activity screen in support of a chemogenomic map for kinase signalling research and drug discovery” (Biochem J, 2013)

Tests used:
[1] = biological target: Homeodomain-interacting protein kinase 3 (Homo sapiens) (UniProt Q9H422); conditions: at 10 µM
[2] = biological target: T1, Serine/threonine-protein kinase haspin (Homo sapiens) (UniProt Q8TF76); conditions: at 1 µM
T1 sequence (whole entry): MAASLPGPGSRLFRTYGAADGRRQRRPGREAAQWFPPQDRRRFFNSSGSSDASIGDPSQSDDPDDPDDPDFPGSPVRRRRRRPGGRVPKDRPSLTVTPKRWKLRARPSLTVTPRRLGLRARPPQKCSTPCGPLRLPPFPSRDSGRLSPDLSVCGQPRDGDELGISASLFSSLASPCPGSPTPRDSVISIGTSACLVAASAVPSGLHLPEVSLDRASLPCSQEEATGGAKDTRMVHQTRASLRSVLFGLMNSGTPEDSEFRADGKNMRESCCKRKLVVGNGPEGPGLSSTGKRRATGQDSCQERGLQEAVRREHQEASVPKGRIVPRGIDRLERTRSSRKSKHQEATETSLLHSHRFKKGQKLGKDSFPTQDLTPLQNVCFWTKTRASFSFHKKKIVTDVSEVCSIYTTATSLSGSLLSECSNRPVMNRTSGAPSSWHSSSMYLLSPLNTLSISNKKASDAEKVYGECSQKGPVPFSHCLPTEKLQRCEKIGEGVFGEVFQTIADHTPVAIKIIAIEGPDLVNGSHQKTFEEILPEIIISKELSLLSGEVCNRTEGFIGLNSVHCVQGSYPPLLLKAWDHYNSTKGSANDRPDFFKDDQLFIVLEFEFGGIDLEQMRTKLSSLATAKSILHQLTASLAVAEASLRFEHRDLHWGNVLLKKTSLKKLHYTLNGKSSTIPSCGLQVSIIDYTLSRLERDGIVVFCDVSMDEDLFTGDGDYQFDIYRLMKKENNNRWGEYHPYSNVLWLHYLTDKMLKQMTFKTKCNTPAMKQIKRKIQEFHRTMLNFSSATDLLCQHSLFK

[3] = biological target: T1, Serine/threonine-protein kinase haspin (Homo sapiens); conditions: at 10 µM
[4] = biological target: Tyrosine-protein kinase HCK (Homo sapiens) (UniProt P08631); conditions: at 1 µM
[5] = biological target: Tyrosine-protein kinase HCK (Homo sapiens) (UniProt P08631); conditions: at 10 µM
[6] = biological target: Tyrosine-protein kinase HCK (Homo sapiens) (UniProt P08631); conditions: at 1 µM; remark: listed apart in the source
[7] = biological target: Tyrosine-protein kinase HCK (Homo sapiens) (UniProt P08631); conditions: at 10 µM; remark: listed apart in the source
[8] = biological target: Insulin-like growth factor 1 receptor (Homo sapiens) (UniProt P08069); conditions: at 1 µM
[9] = biological target: Protein kinase C eta type (Homo sapiens) (UniProt P24723); conditions: at 1 µM
[10] = biological target: Protein kinase C eta type (Homo sapiens) (UniProt P24723); conditions: at 10 µM
[11] = biological target: Protein kinase C theta type (Homo sapiens) (UniProt Q04759); conditions: at 1 µM
[12] = biological target: Protein kinase C theta type (Homo sapiens) (UniProt Q04759); conditions: at 10 µM
[13] = biological target: T2, Protein kinase C iota type (Homo sapiens) (UniProt P41743); conditions: at 1 µM
T2 sequence (whole entry): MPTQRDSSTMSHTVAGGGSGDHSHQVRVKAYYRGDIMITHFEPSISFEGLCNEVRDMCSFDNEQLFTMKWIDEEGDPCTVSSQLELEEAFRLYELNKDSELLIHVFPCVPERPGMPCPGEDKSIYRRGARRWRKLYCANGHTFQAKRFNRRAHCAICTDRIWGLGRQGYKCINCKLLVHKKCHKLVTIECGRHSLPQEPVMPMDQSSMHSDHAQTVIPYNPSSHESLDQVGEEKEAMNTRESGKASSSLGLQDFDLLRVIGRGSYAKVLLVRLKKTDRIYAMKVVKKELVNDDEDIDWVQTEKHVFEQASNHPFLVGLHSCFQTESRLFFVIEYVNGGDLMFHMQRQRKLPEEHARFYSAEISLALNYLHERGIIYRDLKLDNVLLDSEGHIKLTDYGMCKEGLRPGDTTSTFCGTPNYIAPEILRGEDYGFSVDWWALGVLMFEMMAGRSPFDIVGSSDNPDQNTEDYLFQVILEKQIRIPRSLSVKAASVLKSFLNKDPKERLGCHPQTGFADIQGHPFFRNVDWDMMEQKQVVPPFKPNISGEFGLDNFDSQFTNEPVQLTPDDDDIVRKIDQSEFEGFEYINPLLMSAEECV

[14] = biological target: T2, Protein kinase C iota type (Homo sapiens); conditions: at 10 µM
[15] = biological target: T3, Serine/threonine-protein kinase D2 (Homo sapiens) (UniProt Q9BZL6); conditions: at 1 µM
T3 sequence (whole entry): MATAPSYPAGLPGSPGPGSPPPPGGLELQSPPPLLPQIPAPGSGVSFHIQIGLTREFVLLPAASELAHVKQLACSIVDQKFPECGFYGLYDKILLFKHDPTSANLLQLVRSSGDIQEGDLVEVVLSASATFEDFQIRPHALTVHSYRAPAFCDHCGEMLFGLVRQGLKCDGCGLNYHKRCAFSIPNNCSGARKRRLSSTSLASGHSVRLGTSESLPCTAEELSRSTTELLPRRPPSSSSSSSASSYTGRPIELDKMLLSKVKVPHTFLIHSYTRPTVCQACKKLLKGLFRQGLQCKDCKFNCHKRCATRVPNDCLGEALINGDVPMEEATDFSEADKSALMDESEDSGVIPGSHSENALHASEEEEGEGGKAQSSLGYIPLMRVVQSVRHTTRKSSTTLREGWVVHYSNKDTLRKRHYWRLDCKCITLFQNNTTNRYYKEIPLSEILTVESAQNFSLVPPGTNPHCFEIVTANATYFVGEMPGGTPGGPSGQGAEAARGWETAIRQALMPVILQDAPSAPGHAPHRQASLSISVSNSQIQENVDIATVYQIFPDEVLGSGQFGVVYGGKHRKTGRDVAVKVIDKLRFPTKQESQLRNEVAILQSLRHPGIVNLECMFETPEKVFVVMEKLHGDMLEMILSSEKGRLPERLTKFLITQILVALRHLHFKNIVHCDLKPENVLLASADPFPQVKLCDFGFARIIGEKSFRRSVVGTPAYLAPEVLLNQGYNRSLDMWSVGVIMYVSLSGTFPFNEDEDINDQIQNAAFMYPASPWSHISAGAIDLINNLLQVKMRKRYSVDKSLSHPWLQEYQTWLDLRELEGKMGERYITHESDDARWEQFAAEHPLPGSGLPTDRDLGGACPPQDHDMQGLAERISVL

[16] = biological target: T3, Serine/threonine-protein kinase D2 (Homo sapiens); conditions: at 10 µM
[17] = biological target: Insulin-like growth factor 1 receptor (Homo sapiens) (UniProt P08069); conditions: at 10 µM
[18] = biological target: T4, Serine/threonine-protein kinase D1 (Homo sapiens) (UniProt Q15139); conditions: at 1 µM
T4 sequence (whole entry): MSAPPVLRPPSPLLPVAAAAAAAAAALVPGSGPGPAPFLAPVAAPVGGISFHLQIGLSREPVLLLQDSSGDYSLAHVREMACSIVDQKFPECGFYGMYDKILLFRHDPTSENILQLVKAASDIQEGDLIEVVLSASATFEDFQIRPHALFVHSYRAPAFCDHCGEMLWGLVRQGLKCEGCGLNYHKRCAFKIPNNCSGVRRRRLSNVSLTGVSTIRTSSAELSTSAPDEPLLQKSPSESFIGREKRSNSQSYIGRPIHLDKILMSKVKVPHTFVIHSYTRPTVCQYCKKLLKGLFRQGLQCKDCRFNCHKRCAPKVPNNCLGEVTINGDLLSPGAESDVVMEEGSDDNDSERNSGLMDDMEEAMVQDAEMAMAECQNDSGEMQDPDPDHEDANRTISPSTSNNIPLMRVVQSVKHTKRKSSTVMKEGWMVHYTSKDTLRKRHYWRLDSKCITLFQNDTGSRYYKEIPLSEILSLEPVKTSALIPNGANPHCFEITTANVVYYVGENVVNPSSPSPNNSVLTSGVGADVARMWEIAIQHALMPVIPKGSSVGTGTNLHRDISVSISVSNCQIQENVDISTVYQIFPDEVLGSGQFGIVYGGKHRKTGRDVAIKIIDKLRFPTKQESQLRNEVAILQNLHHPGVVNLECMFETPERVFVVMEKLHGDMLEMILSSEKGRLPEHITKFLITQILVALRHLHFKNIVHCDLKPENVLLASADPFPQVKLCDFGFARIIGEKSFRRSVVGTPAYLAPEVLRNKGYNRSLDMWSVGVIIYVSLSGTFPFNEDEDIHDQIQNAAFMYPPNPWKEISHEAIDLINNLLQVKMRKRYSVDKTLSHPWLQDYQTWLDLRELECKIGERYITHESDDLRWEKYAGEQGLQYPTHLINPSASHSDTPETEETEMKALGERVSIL

[19] = biological target: T4, Serine/threonine-protein kinase D1 (Homo sapiens); conditions: at 10 µM
[20] = biological target: T5, Protein kinase C zeta type (Homo sapiens) (UniProt Q05513); conditions: at 10 µM
T5 sequence (whole entry): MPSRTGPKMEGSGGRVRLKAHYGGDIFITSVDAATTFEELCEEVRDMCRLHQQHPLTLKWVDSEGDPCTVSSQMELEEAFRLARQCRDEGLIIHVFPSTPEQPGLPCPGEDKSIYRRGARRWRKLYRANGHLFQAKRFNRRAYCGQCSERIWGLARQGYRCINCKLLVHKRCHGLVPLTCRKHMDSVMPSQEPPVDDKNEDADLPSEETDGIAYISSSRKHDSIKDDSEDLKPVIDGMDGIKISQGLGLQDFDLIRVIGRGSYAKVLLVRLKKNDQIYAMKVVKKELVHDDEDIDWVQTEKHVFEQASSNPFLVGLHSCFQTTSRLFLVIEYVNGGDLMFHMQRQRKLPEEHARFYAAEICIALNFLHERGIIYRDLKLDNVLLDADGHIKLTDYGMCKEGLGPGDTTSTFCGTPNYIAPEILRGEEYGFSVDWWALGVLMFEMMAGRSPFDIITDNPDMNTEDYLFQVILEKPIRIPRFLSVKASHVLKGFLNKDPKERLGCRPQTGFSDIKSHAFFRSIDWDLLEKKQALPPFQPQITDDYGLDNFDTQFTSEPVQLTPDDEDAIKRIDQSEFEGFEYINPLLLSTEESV

Protein kinase C eta type (Homo sapiens), sequence (P24723 whole entry): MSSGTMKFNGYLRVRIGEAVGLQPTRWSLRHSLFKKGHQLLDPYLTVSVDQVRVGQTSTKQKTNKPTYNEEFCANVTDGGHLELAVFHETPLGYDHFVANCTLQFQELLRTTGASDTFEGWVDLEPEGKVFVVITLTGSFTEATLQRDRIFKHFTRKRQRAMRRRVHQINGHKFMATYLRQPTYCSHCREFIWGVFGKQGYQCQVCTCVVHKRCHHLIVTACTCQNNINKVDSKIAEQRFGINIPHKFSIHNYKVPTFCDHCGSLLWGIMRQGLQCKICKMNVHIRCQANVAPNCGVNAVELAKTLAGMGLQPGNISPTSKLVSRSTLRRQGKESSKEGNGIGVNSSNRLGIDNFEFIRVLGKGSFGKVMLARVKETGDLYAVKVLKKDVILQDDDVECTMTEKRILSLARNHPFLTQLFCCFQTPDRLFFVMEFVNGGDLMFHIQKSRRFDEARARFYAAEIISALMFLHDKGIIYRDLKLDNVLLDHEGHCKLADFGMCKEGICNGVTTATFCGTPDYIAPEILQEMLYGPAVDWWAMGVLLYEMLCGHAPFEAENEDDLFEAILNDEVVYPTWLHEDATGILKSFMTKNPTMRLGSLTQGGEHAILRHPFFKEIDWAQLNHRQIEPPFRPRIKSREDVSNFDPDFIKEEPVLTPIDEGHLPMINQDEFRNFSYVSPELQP
Tyrosine-protein kinase HCK (Homo sapiens), sequence (P08631 2-526 limits assumed): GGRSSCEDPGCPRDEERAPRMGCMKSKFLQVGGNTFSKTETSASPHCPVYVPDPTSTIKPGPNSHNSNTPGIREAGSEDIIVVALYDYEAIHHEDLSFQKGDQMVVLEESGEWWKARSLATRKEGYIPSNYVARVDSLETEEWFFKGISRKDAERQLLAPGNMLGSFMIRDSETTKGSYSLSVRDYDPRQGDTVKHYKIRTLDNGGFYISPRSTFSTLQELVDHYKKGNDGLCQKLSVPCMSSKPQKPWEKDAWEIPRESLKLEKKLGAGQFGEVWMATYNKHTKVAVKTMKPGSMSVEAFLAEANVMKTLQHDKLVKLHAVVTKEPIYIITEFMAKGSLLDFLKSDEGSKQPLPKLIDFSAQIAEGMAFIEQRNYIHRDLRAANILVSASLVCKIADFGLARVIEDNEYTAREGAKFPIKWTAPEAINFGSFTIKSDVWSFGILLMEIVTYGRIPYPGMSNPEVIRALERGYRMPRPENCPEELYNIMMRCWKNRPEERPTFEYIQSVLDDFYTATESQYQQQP
Protein kinase C theta type (Homo sapiens), sequence (Q04759 whole entry, looked up): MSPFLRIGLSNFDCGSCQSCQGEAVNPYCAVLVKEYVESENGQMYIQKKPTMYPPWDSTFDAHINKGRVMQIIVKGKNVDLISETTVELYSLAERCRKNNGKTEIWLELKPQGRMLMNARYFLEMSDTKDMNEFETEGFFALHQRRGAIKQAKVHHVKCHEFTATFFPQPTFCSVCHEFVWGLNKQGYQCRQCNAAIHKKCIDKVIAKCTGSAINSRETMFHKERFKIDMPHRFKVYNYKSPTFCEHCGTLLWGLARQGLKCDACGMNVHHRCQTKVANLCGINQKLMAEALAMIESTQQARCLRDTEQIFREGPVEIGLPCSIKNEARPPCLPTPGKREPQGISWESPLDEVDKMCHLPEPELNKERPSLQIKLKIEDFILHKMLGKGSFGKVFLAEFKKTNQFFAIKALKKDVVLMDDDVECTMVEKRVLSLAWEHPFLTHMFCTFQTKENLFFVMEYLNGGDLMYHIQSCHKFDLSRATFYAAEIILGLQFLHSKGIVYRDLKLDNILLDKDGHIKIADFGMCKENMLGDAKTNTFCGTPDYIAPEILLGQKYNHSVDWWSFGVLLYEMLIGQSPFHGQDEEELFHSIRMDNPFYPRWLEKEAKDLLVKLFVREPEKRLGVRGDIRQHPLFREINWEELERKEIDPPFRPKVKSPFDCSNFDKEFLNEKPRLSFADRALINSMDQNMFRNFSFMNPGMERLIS
Homeodomain-interacting protein kinase 3 (Homo sapiens), sequence (Q9H422 whole entry, looked up): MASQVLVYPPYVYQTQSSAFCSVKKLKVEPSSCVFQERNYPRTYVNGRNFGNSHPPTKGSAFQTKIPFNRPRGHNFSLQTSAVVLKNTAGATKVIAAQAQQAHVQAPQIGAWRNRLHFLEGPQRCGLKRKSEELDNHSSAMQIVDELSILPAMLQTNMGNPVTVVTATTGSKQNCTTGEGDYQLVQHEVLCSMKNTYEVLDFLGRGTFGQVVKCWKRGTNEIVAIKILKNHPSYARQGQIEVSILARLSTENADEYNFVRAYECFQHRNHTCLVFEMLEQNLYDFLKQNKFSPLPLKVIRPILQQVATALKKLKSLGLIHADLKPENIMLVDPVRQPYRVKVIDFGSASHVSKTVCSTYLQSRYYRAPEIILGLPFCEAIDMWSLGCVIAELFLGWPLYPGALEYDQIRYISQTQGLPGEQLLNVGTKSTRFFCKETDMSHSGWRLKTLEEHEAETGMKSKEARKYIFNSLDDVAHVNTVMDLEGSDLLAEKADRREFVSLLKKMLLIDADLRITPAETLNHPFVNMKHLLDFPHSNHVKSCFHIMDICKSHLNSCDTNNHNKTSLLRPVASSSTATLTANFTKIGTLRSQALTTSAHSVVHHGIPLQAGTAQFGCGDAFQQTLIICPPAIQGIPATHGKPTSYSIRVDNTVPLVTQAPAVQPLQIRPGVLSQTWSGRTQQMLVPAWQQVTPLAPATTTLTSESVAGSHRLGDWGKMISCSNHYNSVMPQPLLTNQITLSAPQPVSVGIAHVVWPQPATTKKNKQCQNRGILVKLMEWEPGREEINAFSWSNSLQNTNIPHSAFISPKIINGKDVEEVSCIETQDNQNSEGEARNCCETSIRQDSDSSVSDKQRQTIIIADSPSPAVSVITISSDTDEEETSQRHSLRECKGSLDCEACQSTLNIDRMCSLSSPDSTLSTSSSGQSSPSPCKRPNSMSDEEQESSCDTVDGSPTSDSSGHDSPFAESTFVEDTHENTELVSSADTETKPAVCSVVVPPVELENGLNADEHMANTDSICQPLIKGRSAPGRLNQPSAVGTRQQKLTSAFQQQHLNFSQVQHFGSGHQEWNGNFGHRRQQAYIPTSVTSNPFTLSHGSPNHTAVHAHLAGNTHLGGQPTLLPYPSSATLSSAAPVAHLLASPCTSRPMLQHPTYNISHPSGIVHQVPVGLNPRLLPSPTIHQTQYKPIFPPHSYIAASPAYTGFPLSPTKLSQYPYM
Insulin-like growth factor 1 receptor (Homo sapiens), sequence (P08069 31-736 limits assumed): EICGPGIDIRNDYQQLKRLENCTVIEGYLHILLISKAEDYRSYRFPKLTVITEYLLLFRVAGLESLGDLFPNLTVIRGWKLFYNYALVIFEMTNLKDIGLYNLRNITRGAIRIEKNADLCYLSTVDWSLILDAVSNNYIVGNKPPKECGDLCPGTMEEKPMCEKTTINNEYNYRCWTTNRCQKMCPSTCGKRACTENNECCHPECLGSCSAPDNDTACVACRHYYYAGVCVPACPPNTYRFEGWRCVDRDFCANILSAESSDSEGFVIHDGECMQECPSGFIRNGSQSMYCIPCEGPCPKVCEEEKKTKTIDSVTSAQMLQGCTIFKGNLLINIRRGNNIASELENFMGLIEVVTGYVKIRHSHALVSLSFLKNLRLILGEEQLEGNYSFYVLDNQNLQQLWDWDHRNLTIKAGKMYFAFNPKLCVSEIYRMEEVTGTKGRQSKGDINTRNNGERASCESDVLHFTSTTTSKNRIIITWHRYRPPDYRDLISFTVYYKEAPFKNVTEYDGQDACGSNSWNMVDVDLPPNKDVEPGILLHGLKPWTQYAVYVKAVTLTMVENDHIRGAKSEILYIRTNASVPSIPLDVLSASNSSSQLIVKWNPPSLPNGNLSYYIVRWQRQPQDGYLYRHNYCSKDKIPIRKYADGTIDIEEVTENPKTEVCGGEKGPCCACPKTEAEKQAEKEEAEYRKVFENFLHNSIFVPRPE
Insulin-like growth factor 1 receptor (Homo sapiens), sequence (P08069 741-1367 limits assumed): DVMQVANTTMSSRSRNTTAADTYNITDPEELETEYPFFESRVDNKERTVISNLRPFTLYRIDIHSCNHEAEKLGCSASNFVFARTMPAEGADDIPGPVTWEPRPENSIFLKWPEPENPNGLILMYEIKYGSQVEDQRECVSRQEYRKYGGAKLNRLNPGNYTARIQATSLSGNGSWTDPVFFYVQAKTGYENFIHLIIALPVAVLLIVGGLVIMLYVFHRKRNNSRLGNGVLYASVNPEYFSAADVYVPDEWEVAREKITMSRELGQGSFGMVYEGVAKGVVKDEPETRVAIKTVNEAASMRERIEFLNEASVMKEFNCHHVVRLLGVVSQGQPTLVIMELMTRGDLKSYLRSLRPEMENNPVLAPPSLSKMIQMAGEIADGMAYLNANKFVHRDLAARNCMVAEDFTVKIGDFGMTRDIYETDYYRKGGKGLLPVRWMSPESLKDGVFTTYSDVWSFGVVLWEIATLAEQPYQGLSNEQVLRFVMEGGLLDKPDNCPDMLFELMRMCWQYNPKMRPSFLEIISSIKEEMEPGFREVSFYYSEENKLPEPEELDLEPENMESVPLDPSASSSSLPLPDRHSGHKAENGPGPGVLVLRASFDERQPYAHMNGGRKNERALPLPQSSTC

SMILES | residual activity [1] [%] | residual activity [2] [%] | residual activity [3] [%] | residual activity [4] [%] | residual activity [5] [%] | residual activity [6] [%] | residual activity [7] [%] | residual activity [8] [%] | residual activity [9] [%] | residual activity [10] [%] | residual activity [11] [%] | residual activity [12] [%] | residual activity [13] | residual activity [14] [%] | residual activity [15] [%] | residual activity [16] [%] | residual activity [17] [%] | residual activity [18] [%] | residual activity [19] [%] | residual activity [20] [%]
O=C1Nc2ccc(Cl)cc2/C1=C/c1cc(Cl)c(O)c(Cl)c1 | 46 | 12 | 1 | 61 | 15 | 86 | 53 | 126 | 95 | 79 | 99 | 76 | 85% (inactive) | 83 | 98 | 56 |  |  |  | 
Nc1ncnc2c1cnn2-c1ccccc1 | 94 |  | 83 | 83 | 68 | 96 | 85 | 140 | 102 | 76 |  |  | 102% (inactive) | 98 |  |  | 129 | 92 |  | 
O=C1C(Cl)=C(N2C(=O)CCC2=O)C(=O)c2ccccc21 | 86 | 96 |  | 71 | 63 | 91 |  | 93 | 68 | 24 | 92 | 85 | 118% (inactive) | 55 | 99 | 100 | 130 | 72 | 76 | 
CCN(CC)CCNC(=O)c1c(C)[nH]c(/C=C2\C(=O)Nc3ccc(Cl)cc32)c1C | -5 | 43 | 12 | 13 | 3 | 9 | 0 | 135 |  |  |  |  |  |  | 73 | 16 | 13 | 38 | 4 | 
O=c1cc(N2CCNCC2)oc2c(-c3ccccc3)cccc12 | 99 | 83 | 38 | 79 | 66 |  | 95 |  | 99 | 82 | 102 | 94 | 93% (inactive) | 71 | 102 |  | 149 | 96 | 90 | 
CC(C)c1nn(-c2c(Cl)cccc2Cl)c2nc(Cc3ccc(OCCO)cc3)[nH]c(=O)c12 | 103 | 97 | 56 | 75 | 56 | 98 | 86 | 135 | 92 | 91 | 90 | 80 | 99% (inactive) | 102 | 95 | 91 | 103 |  | 95 | 93
NC(=O)Nc1sc(-c2ccc(F)cc2)cc1C(N)=O | 90 | 63 | 51 | 24 | 6 | 37 | 7 | 82 | 74 | 60 | 83 | 50 | 109% (inactive) | 107 | 100 | 64 | 32 | 58 | 29 | 100
